# Assay outcomes from PubChem.
# ATXN viability = viability counter-screen for ATXN expression inhibitors | AID 651635 | Potency, µM (highest dose often 56.7 µM), most hits filed as cytotoxic | S2 cells (HEK-293 line with an ATXN2-luciferase reporter) viability, CellTiter-Fluor protease fluorescence, 24 h | 400,000 compounds, 0.49% hits; note: nearly all actives have a fitted effect of over 40% in size
# HepG2 tox = counter-screen for TGF-b inhibitors: cytotoxicity in HepG2 cells | HepG2 CAGA-GFP viability, ATP luminescence, 18 h | Potency, µM (doses to about 46.1 µM), most hits filed as cytotoxic | 410,000 compounds, 0.76% hits | AID 588856
#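 CellTiter-Glo luminescence gave cytotoxicity after 18 hours at 37 degrees C. The cells were HepG2 CAGA-GFP in 1% FBS DMEM, stimulated with 500 pg/mL TGF-beta after compound addition. %Activity was normalised to no-cell wells (complete cell-killing) and DMSO (no toxicity), and curves were fitted and classified.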
# ATXN2 expr inh = reduces ATXN2 reporter expression in HEK-293 cells. Potency, µM (highest dose often 57 µM), hits mostly inhibitors. HEK-293 ATXN2-luciferase reporter, luminescence, 24 h. 360,000 compounds, 0.72% hits; note: nearly all actives have a fitted effect of over 55% in size
#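 qHTS (up to 57 uM final) was run with 24 h compound exposure of reporter cells at 37 °C. Each well was multiplexed: SteadyGlo luminescence measured ATXN2-luciferase expression after a fluorogenic Gly-Phe-AFC viability readout (25 uM final).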
# TGFb SMAD3 inh = inhibitors of TGF-b signaling | HepG2 CAGA-GFP TGF-b/SMAD3 reporter, GFP fluorescence, 18 h; TGF-beta stimulated, 500 pg/mL final | Potency, µM (doses to about 46.1 µM), usual class: inhibitors | 410,000 compounds, 1.2% hits | AID 588855; note: nearly all actives have a fitted effect of over 65% in size
#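 Inhibition was scored as loss of TGF-beta-induced (500 pg/mL final, 18 hours, 37 degrees C) GFP in HEPG2 cells carrying a CAGA-GFP reporter, in DMEM with 1% FBS. Well GFP was summed per cell; Activity was normalised to unstimulated and stimulated DMSO wells, then concentration-response fitting.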
# IL-1B inflam inh = inhibitors of inflammasome signaling (IL-1 beta secretion) | THP-1 LPS/ATP IL-1B secretion, AlphaLISA, 16 h; active compounds read low | activity change, % at 57.5 µM | 360,000 compounds, 4.7% hits | AID 743279; in the data active = activity change below about -50%; inconclusive = mostly about -30% to -49%
#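 Secreted IL-1B measured by AlphaLISA bead assay after 16 h compound exposure of THP-1 cells; compounds (final up to 57.5 uM) added 1 h before LPS (250 ng/mL) and ATP (1.25 mM) stimulation; lower signal means less secretion.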
# Hits are given with their value; – = inactive; ? = inconclusive; · = no result given. An excerpt weighted towards active compounds, which were near 5.7% of everything screened. Unless noted, calls come from the whole dose curve; as a rule, active = well fitted curve in the direction sought with a large enough effect; inconclusive = small, poorly fitted or top-dose-only effect, or another doubt; inactive = no such curve, though single readings can be large; an effect the other way counts as inactive or inconclusive.
SMILES,ATXN viability,HepG2 tox,ATXN2 expr inh,TGFb SMAD3 inh,IL-1B inflam inh
CC1=CC(C)(C)Nc2ccc(OC(=O)C(C)N3C(=O)c4ccccc4C3=O)cc21 (stereo not drawn),·,–,?,18µM,–
Cc1ccc(-c2nc(C=Nc3ccc(O)cc3)c(O)o2)cc1,–,–,·,–,-86.1
Cc1c(-c2ccccc2)c(=O)oc2c(CN3CCN(C)CC3)c(O)ccc12,·,–,–,?,·
Nc1nc(=S)c2n[nH]nc2[nH]1,·,–,·,–,·
COc1ccc(CCn2c(N)c(C(=O)NCc3ccco3)c3nc4ccccc4nc32)cc1OC,–,–,?,?,–
C=CCNC(=O)Nc1ccc(Br)cc1Cl,?,–,·,–,–
Cc1ccc(C)c(NC(=O)c2cc(S(=O)(=O)NCCc3ccccc3)ccc2F)c1,?,–,?,?,·
CCOC(=O)c1scc(-c2ccccc2)c1S(=O)(=O)Nc1ccc(N(C)C)cc1,?,–,–,?,·
CNC(CC(=O)c1ccc([N+](=O)[O-])cc1)C(Cl)(Cl)Cl (stereo not drawn),28µM,10µM,25µM,3.2µM,-67
Cc1cccc(NC(=S)N(CCCN2CCCC2)Cc2cccn2Cc2ccc(Cl)cc2)c1,·,–,32µM,?,-87
CN1CCC(N(C)C(=O)c2cc(-c3ccccc3Cl)nc3ccccc23)CC1,–,–,–,–,–
C[C@@]12C(C[C@H](O)[C@@]34C[C@@H](CCC13)[C@@H](CO)C4=O)[C@](C)(C(=O)O)CC[C@@H]2O (stereo partly drawn),–,–,–,–,–
CCn1nc(C(=O)Nc2nc(-c3ccccn3)cs2)c2ccccc2c1=O,·,–,·,?,–
C=C(C)c1cccc(C(C)(C)NC(=O)Nc2cc(C)ccn2)c1,?,–,–,11.2µM,–
CC(C)(C)C(=O)OCc1cc(=O)n2nc(C3CC3)sc2n1,–,–,–,–,·
CCOC(=O)/C(=C\c1ccc([N+](=O)[O-])o1)NC(=O)c1ccccc1,?,11µM,–,?,–
CCCCCN1C(C(=O)c2ccccc2)=C(OC(=O)CC)c2ccccc2S1(=O)=O,?,11.2µM,–,?,·
O=C(COc1ccccc1)N[C@@H]1c2ccccc2CC[C@@H]1OCc1ccccc1,–,–,–,–,–
COc1ccc2nc(C)cc(SCC(=O)N/N=C/c3ccccc3)c2c1,–,–,–,?,-98
COc1ccc(S(=O)(=O)c2cn(Cc3ccccc3)c3cc(N4CCCC4)c(F)cc3c2=O)cc1,·,–,·,–,·
O=C(O)c1ccc(C=NNC(=O)c2cccc3ccccc23)cc1,–,–,–,–,–
COc1ccccc1/C=C/c1cnccn1,·,–,·,–,·
Cc1nc(-c2ccc(F)cc2)c(CC(=O)N(C)CC(=O)Nc2ccc(Cl)c(C(F)(F)F)c2)s1,–,–,?,18µM,–
CCOC(=O)c1c(NC(=O)CSc2nc3ccc(C)cc3[nH]2)sc2c1CC(C)(C)NC2(C)C,?,–,?,?,-85.1
COc1cccc(NC(=O)c2oc3ccc(S(=O)(=O)N4CCC5(CC4)OCCO5)cc3c2C)c1,·,–,·,–,·
SMILES,ATXN viability,HepG2 tox,ATXN2 expr inh,TGFb SMAD3 inh,IL-1B inflam inh
N[C@@H](C(=O)N[C@H]1C(=O)N2C(C(=O)O)=C(Cl)CC[C@H]12)c1ccccc1,–,·,·,·,·
C=CCn1c(=N)n(CC(=O)c2ccc(Cl)cc2)c2ccccc21,–,–,–,–,-90
Cc1cccc(NC(=O)c2oc3ccc(S(=O)(=O)N(C)C4CCCCC4)cc3c2C)c1C,·,–,·,–,·
O=C(Nc1ccc(F)cc1)c1ccc(S(=O)(=O)N2CCCC2)cc1,–,–,–,–,-75
Cc1ccc(/C=N/NC(=O)c2nnn(-c3nonc3N)c2CSc2ccccc2)cc1,–,–,–,–,–
CCOc1ccc(S(=O)(=O)NC(C)(C)C)cc1-c1nc2c(C(C)(C)C)nn(C)c2c(=O)[nH]1,–,–,?,?,-98
N=C1N(c2ccccc2)C(=S)C(=Nc2ccccc2)N1c1ccccc1,–,–,–,1.6µM,–
Cc1ccc(C(=O)N/C(=C\c2cccs2)C(=O)NCCc2c[nH]c3ccccc23)cc1,–,–,–,?,-63
